Test results as given in PubChem BioAssay (NCATS).
Results filed as inconclusive are left out. Active and inactive are the calls of the source. Unless noted, calls come from the whole dose curve; as a rule, active = well fitted curve in the direction sought with a large enough effect; inconclusive = small, poorly fitted or top-dose-only effect, or another doubt; inactive = no such curve, though single readings can be large; an effect the other way counts as inactive or inconclusive.

What was measured:
[1] = qHTS profiling for inhibitors of Plasmodium falciparum (3D7) proliferation (AID 743322; call rule not given here;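 note: infected erythrocytes exposed to compound for 72 h before lysis; 100% = DMSO vehicle wells and 0% = 0.29 µM artemisinin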); details: P. falciparum 3D7 proliferation; at 28.7 µM (top of the series)
Summary of the method: (§1)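 Erythrocytes infected with P. falciparum (0.3% parasitemia, 2.5% hematocrit) incubated with compounds 72 h at 37 C, 5% CO2. Lysis with saponin/Triton buffer containing SYBR Green I, overnight at room temperature in the dark; DNA fluorescence (485/535 nm) normalised to 0.29 uM artemisinin and DMSO.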

[2] = qHTS profiling for inhibitors of Plasmodium falciparum (DD2) proliferation (AID 743323; call rule not given here); details: lower = more inhibition; at 28.7 µM (top of the series)
Summary of the method: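 Parasite proliferation measured via DNA-dye fluorescence, as uninfected erythrocytes lack DNA. Cultures at 0.3% parasitemia and 2.5% hematocrit incubated 72 h with compound; signal scaled between vehicle and 0.29 uM artemisinin wells.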

[3] = qHTS profiling for inhibitors of Plasmodium falciparum (HB3) proliferation (AID 743324); details: Plasmodium falciparum HB3 blood-stage proliferation; at 28.7 µM (top of the series);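 note: 100% = DMSO vehicle wells and 0% = artemisinin-treated control wells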
Summary of the method: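 P. falciparum HB3 grown in erythrocytes (0.3% parasitemia, 2.5% hematocrit final) with compound for 72 h at 37 C, 5% CO2. Parasite DNA detected by SYBR Green after saponin/triton lysis overnight; normalized to 0.29 uM artemisinin and DMSO.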

[4] = qHTS profiling of the MIPE4 collection as inhibitors of Plasmodium falciparum (3D7) proliferation (AID 743344; call rule not given here;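 note: scaled between DMSO vehicle wells and 0.29 µM artemisinin as full inhibition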); details: P. falciparum 3D7 in erythrocytes, SYBR Green DNA fluorescence, 72 h; at 28.5 µM (top of the series) unless noted
Summary of the method: as §1

[5] = qHTS profiling of the MIPE4 collection as inhibitors of Plasmodium falciparum (DD2) proliferation (AID 743345; call rule not given here); details: P. falciparum Dd2 in erythrocytes, SYBR Green DNA, 72 h; at 28.5 µM (top of the series) unless noted
Summary of the method: as §1

[6] = qHTS profiling of the MIPE4 collection as inhibitors of Plasmodium falciparum (DD2) proliferation (Rep 2) (AID 743346; call rule not given here); details: P. falciparum Dd2 in erythrocytes, SYBR Green DNA, 72 h; at 28.5 µM (top of the series) unless noted
Summary of the method: as §1

[7] = qHTS profiling of the MIPE4 collection as inhibitors of Plasmodium falciparum (HB3) proliferation (AID 743347; call rule not given here;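 note: plate controls were DMSO vehicle wells for no effect and artemisinin wells for full effect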); details: P. falciparum HB3 in erythrocytes, SYBR Green DNA, 72 h; at 28.5 µM (top of the series) unless noted
Summary of the method: as §1

[8] = High-throughput drug toxicity screening in the BPDCN cell line Gen2.2 (AID 1224824; call rule not given here;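 note: cells exposed to compounds for 48 h before reading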); details: Gen2.2 BPDCN cells; at 45.8 µM (top of the series) unless noted
Summary of the method: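 Gen2.2, 500 cells/well, phenol red-free RPMI/10% FBS/Pen-Strep; 48 h cpd, 37 °C/5% CO2; CTG lum, 15 min RT. Norm: DMSO = 100%, bortezomib 9.2 uM final = 0%.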

[9] = High-throughput drug toxicity screening in the BPDCN cell line Cal-1 (AID 1224825; call rule not given here); details: Cal-1 BPDCN cell viability, qHTS; at 45.8 µM (top of the series) unless noted
Summary of the method: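 Exponentially growing Cal-1 cells, 500 per well in phenol red-free RPMI with 10% FBS, were exposed to compounds for 48 h at 37 °C, 5% CO2. Viability was read by CellTiter-Glo luminescence and normalised to DMSO (100%) and 9.2 uM bortezomib (0%).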

[10] = qHTS assay for measurement of the activity of small molecule inhibitors on Zika virus induced Caspase-3 activity in human iPSC derived neural progenitor cells (hNPCs) (AID 1224857); note: % of control where 0% means no effect; nearly all actives have a fitted effect of over 65% in size
Summary of the method: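 Pretreat hNPCs with compound 1 h; infect ZIKV 2 FFU/cell; 6 h 37 C, 5% CO2; Caspase-Glo 3/7, 30 min RT; luminescence; normalize to no-virus and virus-only wells.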

[11] = qHTS assay for measurement of the activity of small molecule inhibitors on Zika virus induced Caspase-3 activity in human astrocytoma cells (AID 1224859);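 note: plate controls were ZIKV-infected untreated cells for no effect and uninfected cells for full effect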
Summary of the method: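 Human SNB-19 astrocytoma cells in RPMI 1640 with 10% FBS receive compound one hour ahead of Zika virus at 2 FFU/cell. After 6 h infection, caspase-3/7 activity is detected by Caspase-Glo luminescence.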

[12] = qHTS Screen of the MIPE 4.0 Collection Against Ewings Sarcoma (RDES) (AID 1259252); note: nearly all actives have a fitted effect of over 35% in size; note: potency is the fitted concentration of half-maximal effect
Summary of the method: (§2)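 Measured: ATP luminescence (CellTiter-Glo) 10 min after reagent addition, following 48 h drug treatment. Relative luciferase units converted to percent activity, with no-cell wells as full and DMSO wells as zero inhibition.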

[13] = qHTS Screen of the MIPE 4.0 Collection Against Ewings Sarcoma (TC71) (AID 1259253); note: nearly all actives have a fitted effect of over 40% in size; note: potency is the fitted concentration of half-maximal effect
Summary of the method: as §2

[14] = qHTS Screen of the MIPE 4.0 Collection Against Ewings Sarcoma (EW8) (AID 1259255); note: nearly all actives have a fitted effect of over 35% in size; note: potency is the fitted concentration of half-maximal effect;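 for viability: 100% = DMSO-treated cells and 0% = medium-only wells without cells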
Summary of the method: as §2

[15] = qHTS Assay for Identifying Gametocytocidal Compounds (AID 743244);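 note: % is set by controls: 0 for no effect and ±100 for the full control effect; actives lower the fluorescent signal which means gametocytes are killed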; details: P. falciparum 3D7 stage III-V gametocytes, alamarBlue, 72 h; max response: stronger effect = lower value
Summary of the method: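 Compounds are pinned into medium, gametocytes (stage III–V, 3D7, 20,000 cells/well) added, and plates held 72 h at 37 °C in 5% CO2. AlamarBlue follows for 24 h before fluorescence reading.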

[16] = qHTS assay for cell viability of HEK293 cells (AID 743288); details: ATP luminescence (CellTiter-Glo), 18 h, stronger effect = lower value; note: % is set by controls: 0 for no effect and ±100 for the full control effect; nearly all actives have a fitted effect of over 50% in size
Summary of the method: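 The Tox21 protocol used parental HEK293 cells treated for 18 h at 37 C with compounds delivered by pintool; ATP-coupled luminescence after 30 min at room temperature gave viability.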

[17] = qHTS assay for cell viability of the p53RE-bla HCT-116 cell line (AID 743292); note: % is set by controls: 0 for no effect and ±100 for the full control effect; nearly all actives have a fitted effect of over 55% in size
Summary of the method: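 ATP-based luminescent viability (CellTiter-Glo, 30 min RT) after 16 h compound treatment at 37 C of p53RE-bla HCT-116 cells, seeded at 4,000 cells/well and rested 5 h before dosing.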

SMILES | remaining parasite growth % (stronger effect = lower value) [1] | activity, percent of control [2] | remaining proliferation (% of control), lower = more inhibition [3] | parasite growth, % of DMSO control [4] | parasite growth remaining, % of DMSO control (lower = more inhibition) [5] | parasite growth, % of control (lower = inhibition) [6] | growth, % of control [7] | cell viability, % of control (lower = more cytotoxic) [8] | viability (% of control) [9] | Potency [10] | Potency [11] | Potency [12] | Potency [13] | Potency [14] | max response [15] | max response [16] | outcome [17]
O=C(O)CCCCCC(=O)NN=C1CCCC1 | 92.8% | 96.4% | 107% | 101% | 100% | 194% | 101% | 141% | 105% | inactive | inactive | inactive | inactive | inactive | – | – | –
C=C1C[C@@]2(O)O[C@@]3(C[C@H]2C(C)C)[C@H](C)CC[C@H]13 | – | – | – | – | – | – | – | 67.8% | 101% | inactive | inactive | inactive | inactive | inactive | – | – | –
Nc1ccn(C[C@@H](CO)OCP(=O)(O)O)c(=O)n1 | – | – | – | – | – | – | – | 138% [at 23.2 µM] | 98.1% [at 23.2 µM] | inactive | inactive | inactive | inactive | inactive | 0.0749% (inactive) | – | –
CCCCCCCCCCCCCCCC(=O)OC[C@@H](NC(=O)C(Cl)Cl)[C@H](O)c1ccc([N+](=O)[O-])cc1 | – | – | – | – | 95.4% | 135% | 112% | 132% | 117% | inactive | inactive | inactive | inactive | inactive | 5.04% (inactive) | – | –
COc1cc2ncnc(Nc3cccc(Br)c3)c2cc1OC | – | – | – | 8.2% | 37.1% | 48.9% | 8.18% | 64% | 5.16% | inactive | inactive | 0.132 µM (active) | 0.59 µM (active) | 1.48 µM (active) | – | – | –
Nc1ccn(C2CO[C@H](CO)O2)c(=O)n1 (stereo partly specified) | – | – | – | – | 105% | 89.7% | 75.5% | 203% | 99.2% | inactive | inactive | inactive | inactive | inactive | 19.9% (inactive) | – | –
NC(=O)N1CCC(CC(=O)N2CCC([C@H]3c4ncc(Br)cc4CCc4cc(Cl)cc(Br)c43)CC2)CC1 | – | – | – | 5.47% | 10.6% | 13.1% | 9.54% | 82.6% | 6.4% | inactive | inactive | 20.9 µM (active) | 16.6 µM (active) | 16.6 µM (active) | – | – | –
COC(=O)[C@H](CCCN=C(N)N)NS(=O)(=O)c1ccc(C)cc1 | – | – | – | – | – | – | – | 94.4% | 104% | inactive | inactive | inactive | inactive | – | – | – | –
Cc1cc(O)c2c(c1)C(=O)c1cccc(O)c1C2=O | – | – | – | – | 85.9% | 121% | 110% | 99.4% | 94.6% | inactive | inactive | inactive | inactive | inactive | – | -7.7% (inactive) | inactive
